The list is not random: actives were taken first. Their share in the collection is about 1.6%.
KCNQ2 enhance – enhances the rat KCNQ2 potassium channel; AID 2239; 310,000 tested, 0.54% active; CHO-K1 KCNQ2, FluxOR thallium flux fluorescence; stronger effect = higher value; B-score at 10 µM;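 active means fluorescence ratio B-score at least 3 SD of library B-scores, with initial fluorescence B-score within 3 of them, cut at about 5.3 in these data; same plate scores as AID 2156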;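 further: B-score of peak minus minimum over baseline fluorescence ratio after K+ and Tl+ stimulus; positive B-score means potentiation of KCNQ2 with more thallium influx and brighter signal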
KCNQ2 inh – blocks the rat KCNQ2 potassium channel; O88943; AID 2156; B-score at 10 µM; CHO-K1 KCNQ2, FluxOR thallium flux, 20 min; stronger effect = lower value; 310,000 tested, 1.1% active;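 active means fluorescence ratio B-score at most minus 3 library SDs, with starting brightness B-score within 2 library SDs, cut at about -5.5 in these data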
Kir21 confirm – confirmation of mouse Kir2.1 potassium channel inhibitors | 2,300 tested, 41% active | Tl flux remaining, % of negative control (stronger effect = lower value), % at 10 µM | shares compounds with KCNQ2 enhance | Kir2.1-expressing cells, FluxOR thallium flux fluorescence; stronger effect = lower value | AID 2032;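 active means Primary-screen hit whose thallium flux fell at least 3 control SD below untreated wells in both duplicates, with normal baseline fluorescence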;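 further: 0% = blank wells without stimulus and 100% = stimulated no-compound controls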
Target sequence (P35561 whole entry, looked up): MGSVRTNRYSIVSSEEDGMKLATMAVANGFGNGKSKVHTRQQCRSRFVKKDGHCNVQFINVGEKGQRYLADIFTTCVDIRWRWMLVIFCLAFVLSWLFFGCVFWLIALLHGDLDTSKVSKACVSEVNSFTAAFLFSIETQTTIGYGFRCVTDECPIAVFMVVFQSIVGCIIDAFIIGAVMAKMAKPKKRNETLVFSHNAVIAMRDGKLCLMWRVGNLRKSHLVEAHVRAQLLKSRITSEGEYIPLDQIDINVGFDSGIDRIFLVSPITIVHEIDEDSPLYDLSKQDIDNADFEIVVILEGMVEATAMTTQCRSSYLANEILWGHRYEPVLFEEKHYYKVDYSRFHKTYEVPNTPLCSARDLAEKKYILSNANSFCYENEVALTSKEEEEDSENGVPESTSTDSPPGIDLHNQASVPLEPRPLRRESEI
HEK293 ctr – counter-screen for Kir2.1 inhibitors: effect in parental HEK293 cells. AID 2105. 2,300 tested, 19% active. shares compounds with KCNQ2 enhance. FluxOR signal as % of negative control (100 = no effect), % at 10 µM. FluxOR thallium flux fluorescence; 0% = unstimulated blank wells;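 active means dye signal at least 3 control SD above or below untreated wells in both duplicates, raw fluorescence within 3, either direction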;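 further: percent is based on the flux ratio of peak minus minimum fluorescence over baseline F0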
CHO-K1 Tl ctr – counter-screen for KCNQ2 potentiators: effect in parental CHO-K1 cells; AID 2282; shares compounds with KCNQ2 enhance; FluxOR thallium flux fluorescence; zero = vehicle mean+3SD, 100% = vehicle-minus-blank window; activity increase over 3SD of controls, % at 10 µM; 1,200 tested, 43% active;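 active means signal rise of at least 3 SD above the untreated control mean, in both duplicate wells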;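 further: counter screen of KCNQ2 potentiator hits so any rise reflects channel-independent effects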
KCNQ1 pot spec – human KCNQ1 counter-target activity of KCNQ2 potentiators | shares compounds with KCNQ2 enhance | CHO KCNQ1 stable, FluxOR thallium flux fluorescence; beyond 3SD, as % of vehicle-control signal | activation over 3SD threshold, % at 10 µM | 1,200 tested, 28% active;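 active means fluorescence ratio rise of at least 3 SD of vehicle wells above their mean, in both replicate wells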;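 further: 0% = vehicle mean plus 3 SD and 100% = vehicle minus unstimulated blank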
KCNQ2 pot conf – rat KCNQ2 channel potentiator confirmation | shares compounds with KCNQ2 enhance | CHO-KCNQ2 cells, FluxOR thallium flux fluorescence | potentiation, less the hit threshold, % at 10 µM | 1,200 tested, 68% active;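 active means fluorescence ratio rising 3 SD or more over the vehicle control mean in both replicates, plus primary screen hit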;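 further: peak minus minimum thallium fluorescence divided by baseline after K/Tl stimulus; 0% = vehicle mean plus 3 SD and 100% = vehicle minus unstimulated blank difference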
Kir2-1 sel – tests whether KCNQ2 potentiators also affect mouse Kir2.1. activity over 3SD threshold, % at 10 µM. AID 2345. shares compounds with KCNQ2 enhance. 1,200 tested, 2% active. HEK293 Kir2.1, FluxOR thallium flux fluorescence;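 active means fluorescence ratio rise of at least 3 SD above the vehicle-control mean, seen in both replicates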;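 further: 0% = vehicle mean plus 3 SD and 100% = vehicle minus no-stimulus blank window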
KCNQ2 W236L pot – potentiates the retigabine-insensitive rat KCNQ2 W236L mutant channel; current increase over 3SD of negative controls (%), stronger effect = higher value, % at 25 µM; shares compounds with KCNQ2 enhance; CHO KCNQ2-W236L, automated patch clamp current; AID 2558; 940 tested, 10% active;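 active means current increase at least 3 SD of the untreated controls above them in both duplicate recordings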
An asterisk follows results filed as active; i = inactive; / = not tested or not shown.

SMILES | KCNQ2 enhance | KCNQ2 inh | Kir21 confirm | HEK293 ctr | others
Nc1ccc(CCN2CCN(c3cccc(C(F)(F)F)c3)CC2)cc1 | 0.04 | i | / | /
COc1ccc(/C=N\N=C(N)N)cc1 | 1.1 | i | / | /
COC(=O)N(c1ccccc1)P(=O)(Oc1ccccc1)Oc1ccccc1 | / | i | / | /
Cc1nc2ccccc2c(=O)n1-c1cc([N+](=O)[O-])cc([N+](=O)[O-])c1 | 0.08 | i | / | /
Cc1cc(-c2ccccc2)cc(C)[n+]1Cc1ccccc1 | 1.8 | i | / | /
Cc1c2cnn(CC(=O)N3CCC4(CC3)OCCO4)c(=O)c2c(C)n1Cc1ccc(F)cc1 | 2.2 | i | / | /
CN(C)P(=O)(CCl)Nc1ccccc1 (stereo not given) | 0.29 | i | / | /
O=C(Cn1ncc2c3ccccc3n(Cc3cccc(Cl)c3)c2c1=O)N1CCC2(CC1)OCCO2 | 13* | i | i | i | CHO-K1 Tl ctr=109*;KCNQ1 pot spec=-18;KCNQ2 pot conf=58*;Kir2-1 sel=-28;KCNQ2 W236L pot=i
CC(C)n1c(=O)c(C=Nc2ccc(S(N)(=O)=O)cc2)c(O)n(Cc2ccco2)c1=O | 1 | i | / | /
CC1(C)C(C(=O)N2CCN(C(=O)c3ccccc3)CC2)C1(C)C | / | i | / | /
O=C1C(=O)c2cccc3cccc1c23 | / | i | / | /
CC1CCCCN1Cc1ccc(Cl)nc1 (stereo not given) | 0.59 | i | / | /
CCOc1ccc(Cl)cc1CNCCc1ccccc1F | / | i | 38%* | i
Clc1ccc(CNCCc2ccc3c(c2)OCO3)cc1 | / | i | 28%* | i
Cc1ccc(C(=O)N[C@@H](C)CN2C3=NC[C@@H](Cc4ccccc4)N3C[C@H]2Cc2ccc(O)cc2)cc1Br | / | i | 49%* | i
CN(CCc1ccccc1)Cc1ccccc1[N+](=O)[O-] | / | i | / | /
O=C1/C(=C/c2ccccc2Cl)N2CCC1CC2 | / | i | / | /
COc1ccc(-[n+]2c(-c3ccccc3)cc(-c3ccccc3)cc2-c2ccccc2)cc1 | -8.4 | -8.4* | 26%* | i
Cc1cccc(CCNCc2cc3cccc(C)c3[nH]c2=O)c1 | 1.1 | i | 52%* | i
Cc1ccccc1N1CCN(C2CCCN(C(=O)Cc3c(C)noc3C)C2)CC1 (stereo not given) | 0.9 | i | / | /
Oc1ccc(C(=C(Cl)Cl)c2ccc(O)cc2)cc1 | 11* | i | 38%* | i | CHO-K1 Tl ctr=47*;KCNQ1 pot spec=-7;KCNQ2 pot conf=0.8*;Kir2-1 sel=-100;KCNQ2 W236L pot=i
Brc1ccc(-[n+]2c(-c3ccccc3)cc(-c3ccccc3)cc2-c2ccccc2)cc1 | -8.4 | -8.4* | 34%* | i
O=C(Cn1nc(-c2ccc(Cl)cc2)ccc1=O)N1CCC2(CC1)OCCO2 | 1.7 | i | / | /
O=C1NC(=O)C2(Cc3ccccc3N3CCCC32)C(=O)N1c1cccc(Cl)c1 (stereo not given) | / | i | / | /
COc1cc(C=C2C(=O)NC(=O)NC2=O)ccc1OS(=O)(=O)c1ccccc1[N+](=O)[O-] | 0.49 | i | / | /
SMILES | KCNQ2 enhance | KCNQ2 inh | Kir21 confirm | HEK293 ctr | others
COc1ccc(CN2CCCC(C(=O)c3sccc3C)C2)cc1O (stereo not given) | 0.95 | i | 56%* | i
CCc1ccc(CNCCc2ccc(F)cc2)cc1 | / | i | / | /
COc1ccc(Br)cc1CNCCc1ccc2c(c1)OCO2 | / | i | / | /
NC(=S)N/N=C/c1coc2ccccc2c1=O | / | i | / | /
CCOC(C[n+]1c(-c2ccccc2)cc(C)cc1-c1ccccc1)OCC | 0.69 | i | / | /
OC(CN1CCCCC1)c1c[nH]c2ccccc12 (stereo not given) | / | i | / | /
